Compounds without any hit were thinned out: in the full panel of roughly 83,000, 20% have a hit.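 Values shown are percent growth following 48 h exposure of cells in 96-well plates to a single concentration of compound; below 10 was considered active.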 A number with no mark means an inactive call. Active and inactive are the calls of the source.
What follows are compounds tested on SN12C renal (assay: NCI-60 one-dose screen, 48 h (100 = growth as untreated, 0 = no growth, -100 = all killed)). Details: 10 µM unless noted.
Protocol: Growth inhibition of the SN12C human tumor cell line is measured as a screen for anti-cancer activity. Cells are grown in 96 well plates and exposed to the test compound for 48 hours. Compounds are tested at a single concentration, which is 10^-5 M for most compounds. The reported endpoint is percent growth (GI% or GIPRCNT), where numbers from 0 - 100% represent growth inhibition, and numbers from -100% - 0 represent cell death. For example, a value of 40 represents 60% growth inhibition. A value of 0 means no net growth occurred over the course of the experiment. A value of -40 indicates 40% of cells at the beginning of the experiment died by the end of the experiment. A value of -100 means all cells are dead at the end of the experiment.
NCI-60 Human Tumor Cell Lines Screen was performed using the standard one-dose NCI protocol, which is described in more detail at https://dtp.cancer.gov/discovery_development/nci-60/default.htm.
Compounds with GIPRCNT values below 10 were considered active. Activity score was based on GIPRCNT using the following formula: […]
Score is 0 for GIPRCNT values of 100 or above, 50 for GIPRCNT values of 0, and 100 for GIPRCNT values of -100.

SMILES | growth
CN1CCN(Cc2ccc(NC(=O)c3cncc(C#Cc4ncc5cnccn45)c3)cc2C(F)(F)F)CC1 | 54.5%
Cc1ccc(O)c(Cc2ccccc2)c1 | 90.3%
COc1ccc2c(c1)CCCC21C(=O)Nc2ccccc21 (stereo not given) | 101%
CC(C)(C)NC(=O)C(OC(=O)C1CCc2cc(F)ccc2O1)c1ccccc1Cl (stereo not given) | 101%
CCCCNCC(O)c1cc(-c2ccc(C(F)(F)F)cc2)nc(-c2ccc(C(F)(F)F)cc2)c1 (stereo not given) | -73.2% (active)
Cc1c(C)c(C)c([N+](=O)[O-])c([N+](=O)[O-])c1C | 98.7%
C=C1NC(=O)C(C(C)CC)NC(=O)C2CSCC(NC(=O)CCC(=O)O)C(=O)NC(Cc3ccccc3)C(=O)NC(C)C(=O)NC(CC(C)CC)C(=O)NC(C(=O)NC(Cc3ccccc3)C(=O)N3CCCC3C(=O)N2)C(C)OC(=O)C(CO)NC(=O)C(C(O)COC)N(C)C(=O)C(C(C)C)NC(=O)C(CC(C)CC)NC1=O (stereo not given) | 31.4% [6 µM]
CC(=O)c1c(C)nc(-c2cc(C)cc(Cl)c2)nc1-c1cccc(Oc2ccccc2)c1 | 80.1%
C=CCn1c(SCC(=O)Nc2ccc(C(=O)/C=C/c3ccc(Cl)cc3)cc2)nnc1-c1ccc(Cl)cc1 | 78.8%
COc1ccc(-c2n[nH]nc2-c2cc(OC)c3c(c2)OCO3)cc1 | 23%
ClCc1cccc(CSc2ncnc3c2ncn3Cc2cccc(CCl)c2)c1 | 2.77% (active)
O=NN(CC(=O)NNc1ccccc1)CC(=O)NNc1ccccc1 | 87%
N#Cc1c(NN)n(C2OC(CO)C(O)C2O)c2ncnc(N)c12 (stereo not given) | 16.1%
COc1ccc(C(=O)c2c(N)nc3n2CCCC3)cc1OC | 109%
CC(=O)OC1Oc2cc(C)c(C)cc2-c2oc(=O)c(-c3ccc(F)cc3)cc21 (stereo not given) | 83.2%
NNC(=O)Cc1ccccc1 | 93.4%
C#CC[C@@H]1C[C@]2(C)[C@H]3CC=C4[C@H]5[C@@H](C)[C@H](C)CC[C@]5(C(=O)NCCCCCCCCN)CC[C@@]4(C)[C@]3(C)CC[C@H]2C(C)(C)[C@H]1OC(C)=O | 76.1%
CNC(=O)c1cc(Oc2ccc(NC(=O)c3[nH]c(SC)nc3-c3ccc(F)cc3)cc2)ccn1 | 39.2%
O=C(C(Br)C(Br)c1ccccc1)C(Br)C(Br)c1ccccc1 (stereo not given) | -30.5% (active)
CCN(CC)CCCCCCCNc1cc(OC)cc2c(C)ccnc12 | 81.6%

SMILES | growth
Cc1cc(NC(=O)c2ccc(N)cc2)ccc1N=Nc1ccc2cc(S(=O)(=O)O)cc(S(=O)(=O)O)c2c1 | 109%
CCCCn1c(C)nc2cc(Nc3nc(Cl)nc4nc[nH]c34)ccc21 | 78.9%
CN(C)c1ccc(/C=N/Nc2nnc3n2N=C(c2ccc(Cl)cc2)CS3)cc1 | 95%
Cc1ccc(N=CNN=C(N)N)cc1 | 99.3%
C=CCn1c(C)nc2cc(Nc3nc(N4CCCC4)nc4nc[nH]c34)ccc21 | 36.8%
O=C(/C=C/c1cc([N+](=O)[O-])ccc1Cl)c1ccccc1 | 80.8%
CCN(CC)CCC(CNc1ccnc2cc(Cl)ccc12)c1ccc(O)cc1 (stereo not given) | 99.1%
Oc1ccc(-c2cnc(-c3ccccc3)[nH]2)c(O)c1 | 91.6%
COc1ccc2[nH]cc(/C=C3\C(=O)Nc4ccccc43)c2c1 | 49.5%
CC(=O)O[C@H]1[C@H](CC#CC#CC[C@@H]2C[C@]3(C)[C@H]4CC=C5[C@H]6[C@@H](C)[C@H](C)CC[C@]6(C(=O)NCCN(CCN)CCN)CC[C@@]5(C)[C@]4(C)CC[C@H]3C(C)(C)[C@H]2OC(C)=O)C[C@]2(C)[C@H]3CC=C4[C@H]5[C@@H](C)[C@H](C)CC[C@]5(C(=O)NCCN(CCN)CCN)CC[C@@]4(C)[C@]3(C)CC[C@H]2C1(C)C | 51.9%
COc1cc(C2=NOC(c3cc(OC)c(OC)c(OC)c3)C2)ccc1OCCCCOc1cc2c(cc1OC)C(=O)N1CCC[C@H]1C=N2 (stereo not given in full) | 6.18% (active)
NC(=S)N/N=C(/c1cccs1)C1CC1 | 82.6%
CCCCn1c(C)nc2ccc(Nc3nc(Cl)nc4nc[nH]c34)cc21 | 74.6%
CCn1c(CN2CCN(Cc3ccccc3)CC2)nc2cc(NC(=O)c3cccs3)ccc21 | -87.6% (active)
Cc1[nH]nc2ccc3nc(-c4ccc5[nH]ncc5c4)c4c(c3c12)CCCC4 | 23.2%
Cc1cc(O)c(C2=NN(c3ccc(S(N)(=O)=O)cc3)C(c3ccc(Cl)cc3)C2)c(C)c1Cl (stereo not given) | 36.1%
O=c1c2sc3ncc(Cl)cc3c2nnn1-c1cccc(Cl)c1 | 74.3%
COc1ccc(/C(=C\c2cc(OC)c(OC)c(OC)c2)C(=O)N2CCCNCC2)cc1 | 106%
COc1ccc(OC)c(Nc2nc(-c3c(C)nc4sccn34)cs2)c1 | 90.1%
CC(OC(=O)Nc1cccc(Cl)c1)C(=O)O (stereo not given) | 92.7%

— PubChem BioAssay (NCI)
